# The full list was thinned out, with hits kept by preference.
# IDE exosite inh – insulin-degrading enzyme (human) exo-site inhibition; P14735; purified IDE, FL-6b probe fluorescence polarization; stronger effect = lower value; z-score at 20 µM; 6.3% of 17,000 active; AID 1259349;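 active = z-score of -3 or lower, meaning strong loss of probe binding signal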;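 also: His-tagged human IDE residues 42-1019 made in E. coli with 30 nM FL-6b probe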
# Target sequence (P14735 42-1019 limits assumed): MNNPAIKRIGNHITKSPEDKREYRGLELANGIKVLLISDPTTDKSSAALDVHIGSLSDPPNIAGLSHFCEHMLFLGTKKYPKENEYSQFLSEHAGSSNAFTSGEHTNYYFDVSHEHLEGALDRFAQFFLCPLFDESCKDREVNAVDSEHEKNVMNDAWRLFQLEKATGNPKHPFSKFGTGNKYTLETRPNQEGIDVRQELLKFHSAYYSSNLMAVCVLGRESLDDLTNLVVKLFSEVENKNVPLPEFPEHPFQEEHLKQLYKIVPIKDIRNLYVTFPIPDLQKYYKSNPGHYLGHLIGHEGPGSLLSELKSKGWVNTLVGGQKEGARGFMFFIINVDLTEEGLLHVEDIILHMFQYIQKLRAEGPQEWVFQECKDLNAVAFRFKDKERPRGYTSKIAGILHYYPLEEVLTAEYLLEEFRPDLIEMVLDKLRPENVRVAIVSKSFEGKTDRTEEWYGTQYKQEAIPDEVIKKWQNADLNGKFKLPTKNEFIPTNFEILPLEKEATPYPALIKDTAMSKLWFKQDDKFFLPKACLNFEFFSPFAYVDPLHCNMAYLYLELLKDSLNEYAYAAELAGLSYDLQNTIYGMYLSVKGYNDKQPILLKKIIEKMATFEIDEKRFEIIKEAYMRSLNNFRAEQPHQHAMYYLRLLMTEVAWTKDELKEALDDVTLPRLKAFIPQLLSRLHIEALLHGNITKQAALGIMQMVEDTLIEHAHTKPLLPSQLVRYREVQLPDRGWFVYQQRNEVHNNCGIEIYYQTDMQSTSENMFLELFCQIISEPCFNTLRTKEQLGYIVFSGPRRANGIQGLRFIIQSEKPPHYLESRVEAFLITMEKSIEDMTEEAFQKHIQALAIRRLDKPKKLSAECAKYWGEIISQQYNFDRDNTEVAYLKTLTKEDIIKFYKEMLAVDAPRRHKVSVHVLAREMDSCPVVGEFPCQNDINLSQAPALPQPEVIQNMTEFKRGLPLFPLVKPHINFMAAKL
# An asterisk follows results filed as active.
SMILES,IDE exosite inh
COc1ccc(-c2ccc([C@H]3[C@H](CO)N4C(=O)CN(C(=O)c5cccnc5)C[C@@H]34)cc2)cc1,-1.8
O=C(NC[C@@H]1N[C@@H](CO)[C@@H]1c1ccccc1)c1ccccc1F,0.95
C/C=C/c1ccc([C@H]2[C@@H](CO)N(Cc3ccccn3)[C@H]2CNC(=O)CC)cc1,5.3
CCS(=O)(=O)N1CC2(CN(C)[C@@H](CO)c3c2c2ccc(OC)cc2n3C)C1,-1.1
C[C@@H]1CC(=O)NCC/C=C\C[C@@H](c2cccc(Cl)c2)NC1=O,0.37
Cc1ccc(S(=O)(=O)NCC[C@H]2CC[C@@H](NC(=O)c3cccnc3)[C@@H](CO)O2)cc1,-1.3
O=C(C[C@@H]1CC[C@H](NS(=O)(=O)c2ccccc2F)[C@H](CO)O1)NCCCN1CCOCC1,0.44
COc1cccc(NC(=O)N2CC(=O)N3[C@H](C2)[C@@H](c2ccc(Br)cc2)[C@@H]3CO)c1,-3.2*
O=C(NC[C@H]1N[C@H](CO)[C@@H]1c1ccc(-c2cncnc2)cc1)c1ccccc1F,2.2
CCCNC(=O)N1CC(=O)N2[C@H](C1)[C@@H](c1ccc(C#Cc3cccc(OC)c3)cc1)[C@@H]2CO,0.17
O=C(NC1CCCC1)N1CCCCN2[C@H](CO)[C@H](c3ccc(-c4ccccc4)cc3)[C@H]2C1,-5*
COc1ccccc1NC(=O)N1CCCCN2[C@H](C1)[C@@H](c1ccc(-c3cccc(C)c3)cc1)[C@@H]2CO,-2.6
Cc1ccccc1-c1ccc([C@H]2[C@H](CO)N3CCCCN(C(=O)c4cccnc4)C[C@@H]23)cc1,-3.9*
COc1ccc(-c2ccc(C3[C@H]4CNC[C@@H]3N4C(=O)Nc3ccc(C(F)(F)F)cc3)cc2)cc1 (stereo partly specified),4.7
CN(C)C(=O)c1ccc(-c2ccc([C@@H]3[C@@H](C#N)N(C(=O)Cc4ccccn4)[C@H]3CO)cc2)cc1,0.85
Cc1noc(C)c1S(=O)(=O)Nc1ccc2c(c1)C(=O)N([C@@H](C)CO)C[C@@H](C)[C@@H](CN(C)Cc1ccc(C(=O)O)cc1)OCCCC[C@@H](C)O2,0.69
COc1ccc(C#Cc2ccc([C@@H]3[C@H]4CN(C(=O)NC(C)C)CC(=O)N4[C@H]3CO)cc2)cc1,1
CCS(=O)(=O)N1CC(=O)N2[C@H](CO)[C@@H](c3ccc(-c4ccccc4C)cc3)[C@H]2C1,-0.81
CCC(=O)N1CC(=O)N2[C@H](CO)[C@H](c3ccc(-c4ccccc4F)cc3)[C@@H]2C1,-2.1
O=C(c1cccc(F)c1)N1CCCCN2[C@@H](CO)[C@@H](c3ccc(/C=C/c4ccccc4)cc3)[C@@H]2C1,2.4
COCC(=O)N1[C@H](C#N)[C@H](c2ccccc2C2=CCCCC2)[C@H]1CO,0.89
CCCNC(=O)N1CC(=O)N2[C@H](CO)[C@@H](c3ccc(C#Cc4ccc(F)cc4)cc3)[C@H]2C1,3.1
C/C=C/c1ccc([C@H]2[C@H](CO)N(C(=O)CN(C)C)C23CN(C(=O)C2CCOCC2)C3)cc1,-1.4
CC(C)C#Cc1ccc([C@@H]2[C@@H](CO)N3C(=O)CN(C(=O)c4ccccn4)C[C@H]23)cc1,2.7
Cc1cccc(-c2ccc([C@H]3[C@@H](CO)N4CCCCN(C(=O)c5ccncc5)C[C@@H]34)cc2)c1,-1.7
SMILES,IDE exosite inh
CO[C@@H]1CC[C@H]2CCN(C)C(=O)[C@H](C)CN(C)C(=O)c3cc(C#N)ccc3OC[C@@H]1O2,1
Cc1ccccc1-c1ccc([C@@H]2[C@@H](CO)N3CCCCN(C(=O)NC4CCCC4)C[C@H]23)cc1,-15*
C[C@H](CO)N1C[C@H](C)[C@@H](CN(C)S(=O)(=O)c2ccc(F)cc2)Oc2ccc(NS(=O)(=O)c3cn(C)cn3)cc2C1=O,-0.28
O=C(Nc1ccccc1F)N1CCCCN2[C@H](CO)[C@H](c3ccc(C4=CCCC4)cc3)[C@H]2C1,2.1
O=C(C[C@H]1C[C@H]2c3cc(NS(=O)(=O)c4ccc(F)cc4)ccc3O[C@H]2[C@H](CO)O1)NCc1cccnc1,0.09
O=C(CN1CCOCC1)N1CC(=O)N2[C@H](CO)[C@@H](c3ccc(/C=C/c4ccccc4)cc3)[C@@H]2C1,-4.4*
O=C(C[C@H]1C[C@H]2c3cc(NC(=O)c4ccc5c(c4)OCO5)ccc3O[C@H]2[C@H](CO)O1)NCCN1CCCCC1,-0.48
O=C1CN(Cc2ccccc2)C[C@@H]2[C@H](c3ccc(-c4ccccc4F)cc3)[C@H](CO)N12,0.25
CCC(=O)N1CC(=O)N2[C@@H](CO)[C@H](c3ccc(C#CC(C)C)cc3)[C@@H]2C1,2.9
CS(=O)(=O)N1CC(=O)N2[C@H](CO)[C@@H](c3ccc(Br)cc3)[C@@H]2C1,0.83
CC(C)NC(=O)N1CCCCN2[C@H](CO)[C@@H](c3ccc(C#CC4CC4)cc3)[C@H]2C1,-0.9
O=C(C1CCC1)N1CCCCN2[C@H](C1)[C@H](c1ccc(-c3ccncc3)cc1)[C@@H]2CO,-0.12
COc1ccccc1NC(=O)N1CC(=O)N2[C@H](CO)[C@@H](c3ccc(C#CCC(C)C)cc3)[C@@H]2C1,1.3
CC(C)NC(=O)N1CCCCN2[C@H](CO)[C@@H](c3ccc(C#Cc4ccccc4)cc3)[C@H]2C1,-9.2*
O=C(c1cccnc1)N1CC(=O)N2[C@H](C1)[C@H](c1ccc(-c3ccc(F)cc3)cc1)[C@@H]2CO,-1.1
CCCNC(=O)N1[C@@H](CO)[C@@H](c2ccccc2)C12CN(CCC(F)(F)F)C2,-0.48
